# Hits are enriched below; roughly 3.6% of the tested compounds scored in any of these assays.
# BoNT A protease: blocks Botulinum neurotoxin A light chain protease. multiplex microsphere protease substrate cleavage, flow cytometry. inhibition, % at 10 µM. 360,000 tested, 0.17% active; further: plate controls were buffer without enzyme for full effect and enzyme alone for no effect
# Autofluor counter: compound fluorescence in toxin protease inhibitor counterscreen; 360,000 tested, 3.1% active; compound autofluorescence counterscreen, microsphere flow cytometry; hits give high values; AID 624483; fluorescence intensity (test concentration not listed); in the data active means fluorescence intensity above about 16000; inconclusive means no clear call, values can overlap the other calls
# MazF activator: activators of E. coli MazEF toxin-antitoxin RNase | P0AE70 | FAM/BHQ RNA-DNA oligo cleavage fluorescence, 5 h | activation, % at 20 µM | 350,000 tested, 0.32% active; in the data active means activation above about 50%
# Target sequence (P0AE70 whole entry, looked up): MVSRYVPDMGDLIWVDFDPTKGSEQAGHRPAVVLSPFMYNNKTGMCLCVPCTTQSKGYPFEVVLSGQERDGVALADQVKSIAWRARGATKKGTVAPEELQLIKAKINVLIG
# BoNT-F LC inh: blocks Botulinum neurotoxin F light chain protease; AID 588497; inhibition, % at 10 µM; 360,000 tested, 0.22% active; Multiplex microsphere protease cleavage assay, flow cytometry; in the data active means inhibition above about 35%, passing the limit was not always enough; inconclusive means no clear call, values can overlap the other calls; further: plate controls were buffer without enzyme for full effect and enzyme alone for no effect
# Anthrax LF inh2: anthrax lethal factor protease inhibition | P15917 | multiplex microsphere protease cleavage assay, LF | inhibition, % at 10 µM | 360,000 tested, 0.12% active | AID 588501; further: plate controls were buffer without enzyme for full effect and enzyme alone for no effect
# An asterisk follows results filed as active; ? = inconclusive; . = no result given; + = active, no number. Unless noted, no stated cut-off is given here; in the data, active means inhibition above about 30%; inconclusive means no clear call, values can overlap the other calls; inactive means below that.
SMILES,BoNT A protease,Autofluor counter,MazF activator,BoNT-F LC inh,Anthrax LF inh2
Cc1cc(-c2ccccc2)nc(N/N=C/c2ccco2)n1,-2,24412*,-2,-5,-3
Cc1ccc(S(=O)(=O)N2CCN(c3nc(C(C)C)c4c(c3C#N)CC(C)(C)OC4)CC2)cc1,4,22172*,-9,7,-1
O=C(NCC(c1ccco1)N1CCCC1)c1cccc(NS(=O)(=O)c2ccccc2)c1 (stereo not given),-9,16491*,-6,-8,-4
O=C1NC(=O)C2(CCCc3c([N+](=O)[O-])cccc32)N1 (stereo not given),0,3771,1,-1,-2
CCOC(=O)c1nn(-c2ccc(Cl)cc2)c2nc(-c3ccc(C)cc3)c(C#N)c(=O)n12,0,2938,-6,2,3
CCc1nc(C)cc(N)c1OCc1ccccc1,-2,17332*,8,1,-1
O=[N+]([O-])c1ccccc1/C=N/Nc1nc(N2CCCC2)nc(N2CCCC2)n1,0,3910,4,3,-8
Cc1cc(C)c(S(=O)(=O)/N=C2/C=C(Sc3ncn[nH]3)C(=O)c3ccccc32)cc1C,1,2391,-2,-6,-4
Cc1ccc(O)c(CNc2nc3ccccc3n2C(C)C)c1,-2,3526,6,38*,-2
Cc1ccccc1NC(=O)Cn1cccc1,0,10489,5,-1,-2
COc1ccc(CC(=O)NNC(=O)c2ccc(SCc3cc(F)ccc3F)c([N+](=O)[O-])c2)cc1,0,22474*,-20,1,-1
COc1ccc2c(C)c(C(=O)N3CC[C@@H](N4CCC(O)CC4)[C@H](O)C3)oc2c1,-2,8217,-2,-1,0
Cc1cccc2cc(/C=C3\N=C(c4ccccc4)OC3=O)c(N3CCOCC3)nc12,124*,3098,-75,41*,65*
CC(C)Oc1ccc(C2c3c(oc4ccccc4c3=O)C(=O)N2CCCN2CCOCC2)cc1 (stereo not given),?,24300*,1,-3,-1
COc1ccc(-n2nnnc2SCC(N)=O)cc1,0,3783,2,-10,-2
CC(=O)Nc1sc2c(c1C#N)CCC(C)C2 (stereo not given),0,4639,4,-2,-4
COCCNC(=O)COC(=O)/C=C/c1cnc2ccccc2n1,8,17342*,-2,9,-9
CCOC(=O)Cc1csc(NC(=O)c2csc(C)c2)n1,-1,20408*,-2,-1,1
CCC(C)NS(=O)(=O)c1ccc(S(=O)(=O)N2CCCC3(CCCCC3)C2)cc1 (stereo not given),2,21732*,-1,0,-5
CCOc1ccccc1CNC(=O)C1Cc2cc(S(=O)(=O)N3CCCCC3)ccc2N1C(C)=O (stereo not given),-2,4810,-1,-1,2
Fc1ccc(Cc2nnc(-c3cccs3)o2)cc1,-1,5587,1,2,-8
CCOc1cc(C(c2c(C)[nH][nH]c2=O)c2c(C)[nH][nH]c2=O)ccc1OC(=O)c1cccc([N+](=O)[O-])c1,3,19908*,2,-4,0
O=C1c2ccccc2C(=O)N1CCC(=O)N1CCc2ccccc21,1,22459*,5,3,-6
CNC(=S)N(CCc1c(C)[nH]c2ccc(F)cc12)Cc1cccnc1,-5,3224,3,-30,3
Cc1cc(NC(=O)CSc2nnc(-c3cccnc3)n2C)no1,?,21792*,5,6,0
SMILES,BoNT A protease,Autofluor counter,MazF activator,BoNT-F LC inh,Anthrax LF inh2
COc1ccc(C(=O)NCc2cccnc2)cc1OC,1,22834*,1,-2,0
CCCc1cc(=O)[nH]c(Nc2ccc(N3CCCCC3)cc2)n1,2,20834*,11,-14,-9
COc1ccc(N2CCn3c2nc2c3c(=O)n(CCCc3ccccc3)c(=O)n2C)c(OC)c1,-192,?,814*,-490,?
COCCNC(=O)C1(C)CCCN(Cc2cc3ccccc3o2)C1 (stereo not given),0,3958,.,-4,-5
CN(C(=O)COC(=O)CSc1ccc(C(N)=O)cc1[N+](=O)[O-])C1CCCCC1,-1,6418,2,8,4
CCOc1ccc2nc(SCC(=O)Nc3cc4c(cc3C(C)=O)OCO4)[nH]c2c1,1,3206,3,-1,-3
CC(C)CSc1ncc(-c2cccc(C(F)(F)F)c2)cn1,?,19690*,-11,0,2
CCn1c(SCC(N)=O)nnc1-c1cc2c(C)nn(-c3ccccc3)c2s1,2,23213*,12,2,-1
O=c1[nH][nH]c2nc(C(F)(F)F)cc(C(F)(F)F)c12,?,22696*,14,1,-1
Nn1c(COc2ccccc2F)nnc1SCC(=O)NC1CCS(=O)(=O)C1 (stereo not given),1,5140,-3,2,-1
CCCCc1cc(=O)oc2cc(C)cc(OCC(=O)O)c12,?,21248*,-3,3,-2
CC1=C(C#N)C(NC(=O)C2CC2)(C(F)(F)F)C(=O)N1 (stereo not given),0,2441,6,4,0
COc1ccc(-c2csc(NC(C)c3nc4cc(C(=O)NCCCO)ccc4n3Cc3ccc(C)cc3)n2)cc1 (stereo not given),0,3902,-5,5,-5
CCSc1cc(C)nc2c(-c3ccc(Cl)cc3)c(C)nn12,-3,20908*,-22,-4,1
CN(CC(=O)Nc1ccc(F)cc1)C(=O)CN1C(=O)NC(CCc2ccccc2)C1=O (stereo not given),0,3723,1,0,2
CCCCn1c(N)c(N(CCOC)C(=O)c2c(CC)noc2C)c(=O)[nH]c1=O,-6,?,1,-7,1
COC(=O)c1cccc(NC(=O)c2ccc(S(=O)(=O)N3CCN(C)CC3)cc2)c1,-4,23982*,4,-10,0
CC(C)Cc1nnc(NC(=O)CCC(=O)N2CCN(Cc3ccc(Cl)cc3)CC2)s1,-2,4647,-1,-8,-2
CC1=C(C(=O)OCC(C)C)C(c2ccsc2)NC(=O)N1 (stereo not given),0,16729*,11,-3,-5
CC(=NCCC1=CCCCC1)c1c(O)n(C)c(=O)n(C)c1=O,0,23048*,-4,0,1
O=C(CCCCn1c(=S)[nH]c2ccsc2c1=O)NCc1ccco1,-1,16657*,2,-4,-9
CC(C)(C)NC(=O)CSc1nnc(Cc2ccc3c(c2)OCO3)n1C1CCCCC1,-2,20511*,-8,-5,-5
COc1ccc(NC(=O)c2cccnc2N2CCCCC2)cc1,0,2444,-5,2,-2
FC(F)(F)c1cc(-c2ccco2)nc(-n2nc(C(F)(F)F)cc2C2CC2)n1,6,20606*,-12,6,-5
COc1ccc(-n2nc(C)c3onc(C)c3c2=O)cc1,0,6276,7,0,-10
O=C(NCCc1ccccc1)c1nc2c(nnn2Cc2ccccc2Cl)c(=O)[nH]1,-2,16657*,-3,-4,-5
CCn1nnnc1SCC(=O)N(C)C1CCS(=O)(=O)C1 (stereo not given),1,3578,4,12,2
O=C(O)COc1ccccc1/C=N/NC(=O)CNC(=O)c1ccco1,-2,6197,5,-14,-2

# Screening data from PubChem BioAssay.
